# A number with no mark means an inactive call. For some of these results: Results with a measured potency or affinity are listed apart. Calls of active or inactive are those of the source. Unless noted, how the calls were made is not given here.
# Assays:
# [1] = antimalarial activity against Dd2 strain (AID 2302;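 active means growth inhibition above 50% at the single 2 µM test dose, taken to imply half-maximal potency below 2 µM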;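 further: 0% = DMSO untreated growth and 100% = chloroquine plus artemisinin killed control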); conditions: P. falciparum Dd2 in RBCs, LDH growth readout, 72 h; at 2 µM; hits give high values
# [2] = human hepatoma cell viability loss – ATP luminescence, cytotoxicity control for P. falciparum antimalarial project, primary screen (AID 2303;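 active means inhibition above 50%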;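 further: 0% = DMSO wells and 100% = digitonin-killed cells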); conditions: HepG2 viability, 24-48 h, at 10 µM, hits give high values
# [3] = molecular target: L-lactate dehydrogenase (Plasmodium falciparum (isolate CDC / Honduras)) (UniProt Q27743); test: PfLDH activity inhibition – cell lysate, 3D7 strain, counter-screen for P. falciparum growth inhibition project (AID 2304);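 further: 0% = vehicle and 100% = reference inhibitor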; conditions: P. falciparum 3D7 crude extract, LDH APAD/NBT absorbance; at 2 µM; hits give high values
# [4] = inhibition of 3D7 malaria parasite growth – strain 3D7 (AID 2306);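 further: 0% = DMSO wells and 100% = chloroquine plus artemisinin control wells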; conditions: P. falciparum 3D7 erythrocytic growth, LDH absorbance, 72 h; at 2 µM; hits give high values
# [5] = molecular target: Calcium-dependent protein kinase 1 (Plasmodium falciparum (isolate 3D7)) (UniProt P62344); test: PfCDPK1 kinase inhibitors, biochemical, TCAMS library (AID 1159585; cut-off not given, nearly all actives have IC50 up to about 0.98 µM;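 further: inhibitors leave more ATP so luminescence rises with inhibition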); conditions: recombinant PfCDPK1, Kinase-Glo ATP depletion luminescence
# [6] = molecular target: Plasmodium falciparum protein kinase 6 (PK6, PF3D7_1337100) (UniProt Q8IDW1); test: PfPK6 kinase inhibitors, biochemical, TCAMS library (AID 1159586); conditions: recombinant PfPK6, Kinase-Glo ATP depletion luminescence
# [7] = molecular target: Protein kinase 7 (PK7), Plasmodium falciparum 3D7 (PF3D7_0213400) (UniProt Q7YTF7); test: inhibition of Plasmodium PK7 catalytic activity – biochemical, TCAMS antimalarial set, Kinase-Glo luminescence (AID 1159587); conditions: recombinant PfPK7, Kinase-Glo ATP depletion luminescence
# [8] = molecular target: Calcium-dependent protein kinase 4 (Plasmodium falciparum (isolate 3D7)) (UniProt Q8IBS5); test: PfCDPK4 kinase inhibitors, biochemical, TCAMS library (AID 1159588; cut-off not given, nearly all actives have IC50 up to about 0.91 µM); conditions: recombinant PfCDPK4, Kinase-Glo ATP depletion luminescence
# Sequence of Calcium-dependent protein kinase 4 (Plasmodium falciparum (isolate 3D7)) (Q8IBS5 whole entry, looked up): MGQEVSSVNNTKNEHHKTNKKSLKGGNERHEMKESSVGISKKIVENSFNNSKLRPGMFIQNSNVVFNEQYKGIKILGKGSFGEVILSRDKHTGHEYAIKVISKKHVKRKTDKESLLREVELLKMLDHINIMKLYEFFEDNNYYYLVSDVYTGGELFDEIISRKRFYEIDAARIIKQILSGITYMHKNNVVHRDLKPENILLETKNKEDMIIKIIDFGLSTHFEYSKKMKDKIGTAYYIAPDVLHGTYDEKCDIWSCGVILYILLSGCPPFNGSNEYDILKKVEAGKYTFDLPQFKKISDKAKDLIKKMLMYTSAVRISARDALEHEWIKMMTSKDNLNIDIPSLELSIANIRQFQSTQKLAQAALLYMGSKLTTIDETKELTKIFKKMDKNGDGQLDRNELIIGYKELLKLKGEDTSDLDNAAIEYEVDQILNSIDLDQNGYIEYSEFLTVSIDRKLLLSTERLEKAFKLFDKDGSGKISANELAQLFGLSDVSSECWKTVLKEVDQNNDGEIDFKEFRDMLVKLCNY
# Sequence of L-lactate dehydrogenase (Plasmodium falciparum (isolate CDC / Honduras)) (Q27743 whole entry, looked up): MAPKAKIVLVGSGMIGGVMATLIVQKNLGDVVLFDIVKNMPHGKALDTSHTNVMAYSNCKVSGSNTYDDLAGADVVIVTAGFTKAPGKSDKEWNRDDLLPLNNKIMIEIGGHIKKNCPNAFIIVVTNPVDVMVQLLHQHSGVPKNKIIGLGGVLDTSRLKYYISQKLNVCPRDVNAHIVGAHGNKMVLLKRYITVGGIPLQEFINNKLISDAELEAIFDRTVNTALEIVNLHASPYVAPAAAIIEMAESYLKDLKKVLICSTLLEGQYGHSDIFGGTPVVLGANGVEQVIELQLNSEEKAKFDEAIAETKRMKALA
# Sequence of Calcium-dependent protein kinase 1 (Plasmodium falciparum (isolate 3D7)) (P62344 whole entry, looked up): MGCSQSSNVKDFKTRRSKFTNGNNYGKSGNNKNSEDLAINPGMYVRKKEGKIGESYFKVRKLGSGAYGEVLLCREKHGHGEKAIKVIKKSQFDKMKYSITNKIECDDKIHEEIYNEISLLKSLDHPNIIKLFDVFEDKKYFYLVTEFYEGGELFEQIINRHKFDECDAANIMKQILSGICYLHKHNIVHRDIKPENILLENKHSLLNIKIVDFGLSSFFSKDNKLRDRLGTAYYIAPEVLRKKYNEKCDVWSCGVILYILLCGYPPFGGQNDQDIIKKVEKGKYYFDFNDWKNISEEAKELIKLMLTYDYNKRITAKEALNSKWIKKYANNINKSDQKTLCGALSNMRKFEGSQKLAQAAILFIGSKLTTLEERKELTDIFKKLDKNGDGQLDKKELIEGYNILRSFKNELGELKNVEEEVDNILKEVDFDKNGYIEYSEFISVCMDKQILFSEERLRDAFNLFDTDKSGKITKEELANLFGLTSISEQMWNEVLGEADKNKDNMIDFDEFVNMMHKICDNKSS
# Sequence of Protein kinase 7 (PK7), Plasmodium falciparum 3D7 (PF3D7_0213400) (Q7YTF7 1-343): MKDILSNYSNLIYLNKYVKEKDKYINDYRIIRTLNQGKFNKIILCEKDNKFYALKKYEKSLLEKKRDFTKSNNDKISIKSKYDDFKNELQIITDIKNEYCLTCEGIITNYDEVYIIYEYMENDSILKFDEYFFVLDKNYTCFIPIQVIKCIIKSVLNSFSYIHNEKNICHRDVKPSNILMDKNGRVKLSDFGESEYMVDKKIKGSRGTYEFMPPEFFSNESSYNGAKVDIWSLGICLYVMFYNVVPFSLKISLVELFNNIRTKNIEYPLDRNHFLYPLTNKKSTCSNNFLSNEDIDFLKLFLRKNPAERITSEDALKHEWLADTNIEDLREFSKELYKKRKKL
# Sequence of Plasmodium falciparum protein kinase 6 (PK6, PF3D7_1337100) (Q8IDW1 1-305): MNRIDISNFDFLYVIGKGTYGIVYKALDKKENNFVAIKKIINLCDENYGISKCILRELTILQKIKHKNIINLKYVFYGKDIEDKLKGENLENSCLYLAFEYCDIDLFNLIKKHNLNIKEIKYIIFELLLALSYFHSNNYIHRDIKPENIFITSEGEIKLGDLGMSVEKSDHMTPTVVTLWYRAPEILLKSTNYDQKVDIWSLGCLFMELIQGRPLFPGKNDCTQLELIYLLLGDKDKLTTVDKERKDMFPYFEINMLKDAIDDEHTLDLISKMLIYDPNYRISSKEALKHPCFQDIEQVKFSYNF
SMILES,growth inhibition [1],inhibition [2],inhibition [3],growth inhibition [4],outcome [5],outcome [6],outcome [7],outcome [8]
CN(C)CCCN1C(=O)c2[nH]nc(-c3ccc(Cl)cc3O)c2C1c1ccc(Cl)cc1 (stereo not drawn),15%,57% (active),4%,99% (active),inactive,inactive,inactive,inactive
O=C(Nc1cccc(-c2ccc(CN3CCCC3)cc2)c1)c1ccc(F)cc1,9%,23%,4%,92% (active),inactive,inactive,inactive,inactive
CCCC(C)NC(=O)[C@H](CC1CCCCC1)NC(=O)c1ccc(O)c(-c2ccc(OC)cc2)c1 (stereo partly drawn),37%,3%,1%,89% (active),inactive,inactive,inactive,inactive
Cc1sc2nc(CN3CCCC3)nc(-n3c(NCCO)nc4ccccc43)c2c1C,11%,19%,-2%,96% (active),inactive,inactive,inactive,inactive
O=C(/C=C/c1ccc(Cl)c(Cl)c1)NCCCCCN1CCCN(C(=O)Nc2cc(F)cc(F)c2)CC1,1%,4%,0%,94% (active),inactive,inactive,inactive,inactive
O=C(CCCCCNC(=O)c1ccc(O)c(-c2ccc(Cl)c(Cl)c2)c1)NCc1cccc2ccccc12,15%,2%,-2%,99% (active),inactive,inactive,inactive,inactive
CC(=O)N(C)c1ccc(C(=O)Nc2cccc(-c3cccc(-c4nc5ccc(C(F)(F)F)cc5[nH]4)c3)c2)cc1,29%,31%,-6%,96% (active),inactive,inactive,inactive,inactive
O=C(Nc1ccc(CN2CCOCC2)cc1)c1ccc(-c2cc(Cl)ccc2Cl)o1,13%,5%,-1%,101% (active),inactive,inactive,inactive,inactive
CC(C)C(C(=O)n1cc2c(ccc3nc(N)nc(N)c32)n1)C(C)C,49%,58% (active),-6%,98% (active),inactive,inactive,inactive,inactive
COc1cccc(C(=O)[C@H]2C[C@@H]2CN(C)CC(O)c2cc(C)c(OC)cc2C)c1 (stereo partly drawn),73% (active),8%,2%,88% (active),inactive,inactive,inactive,inactive
CC(NC(=O)c1ccc(O)c(-c2ccc(Cl)c(Cl)c2)c1)C(=O)NC1CCCCC1 (stereo not drawn),82% (active),-5%,-2%,96% (active),inactive,inactive,inactive,inactive
CCc1cc(-c2onc(C(F)(F)F)c2-c2ccccc2)c(O)cc1OC,73% (active),16%,-2%,98% (active),inactive,inactive,inactive,inactive
Cc1ccc2[nH]c(-c3ccccc3N)cc2c1,8%,11%,8%,97% (active),inactive,inactive,inactive,inactive
CCOc1ccc2nc(C)cc(NN=Cc3ccncc3)c2c1,78% (active),8%,0%,99% (active),inactive,inactive,inactive,inactive
CS(=O)(=O)CCNCc1nc(-c2ccc3c(Nc4ccc(F)c(O)c4)ccnc3c2)cs1,84% (active),-10%,3%,95% (active),inactive,inactive,inactive,inactive
CCc1nc2nc(C)cc(Nc3cc(C)cc(C)c3)n2n1,96% (active),21%,7%,96% (active),inactive,inactive,inactive,inactive
CCCN(CCC)CCCNc1ccc(C(=O)Nc2ccc(C(C)C)cc2)cc1[N+](=O)[O-],38%,17%,-8%,98% (active),inactive,inactive,inactive,inactive
CCN(CC)C(=NCCCCCCN=C(/N=C(/N)Nc1ccc(Br)cc1)N(CC)CC)/N=C(/N)Nc1ccc(Br)cc1,95% (active),-7%,-5%,96% (active),inactive,inactive,inactive,inactive
N#Cc1cccc(CN2CCCN(Cc3cccc(C(=O)Nc4ccc(Cl)cc4)c3)CC2)c1,9%,46%,1%,82% (active),inactive,inactive,inactive,inactive
CN1CCCC(CN2CCN(Cc3ccc(-c4ccc(-c5nc6ccccc6[nH]5)s4)cc3)CC2)C1 (stereo not drawn),100% (active),57% (active),-8%,100% (active),inactive,inactive,inactive,inactive
CC1CCCN(C(=O)C(C)Nc2cc(Cl)ccc2N2CCOCC2)C1 (stereo not drawn),96% (active),-1%,-5%,101% (active),inactive,inactive,inactive,inactive

SMILES,growth inhibition [1],inhibition [2],inhibition [3],growth inhibition [4],outcome [5],outcome [6],outcome [7],outcome [8]
COc1ccc(C2CC(c3ccccc3)=NN2C(=O)c2ccc(Br)o2)cc1 (stereo not drawn),45%,6%,-6%,96% (active),inactive,inactive,inactive,inactive
Cc1cccc2[nH]c(-c3cccc(-c4cccc(NC(=O)Cc5cnc[nH]5)c4)c3)nc12,100% (active),32%,-4%,102% (active),inactive,inactive,inactive,inactive
CC(CNC(=O)[C@H]1CNCCN1C(=O)CCCc1ccccc1)c1ccccc1 (stereo partly drawn),1%,12%,3%,94% (active),inactive,inactive,inactive,inactive
C=CCn1c(=N)n(CC(O)c2ccc(Cl)c(Cl)c2)c2ccccc21 (stereo not drawn),80% (active),15%,1%,91% (active),inactive,inactive,inactive,inactive
CC(C)c1cc2c(cc1O)C(Cc1ccccc1Cl)N(C)CC2 (stereo not drawn),33%,-7%,-4%,97% (active),inactive,inactive,inactive,inactive
CCOc1ccc(C(C)NC(=O)c2cc(Cl)ccc2OC)cc1OCC (stereo not drawn),99% (active),-1%,-2%,101% (active),inactive,inactive,inactive,inactive
O=C(c1ccccc1)N1CCC(CN2CCOC(c3ccccc3)(c3ccccc3)C2)CC1,95% (active),14%,1%,94% (active),inactive,inactive,inactive,inactive
COc1ccc2nc(N)nc(C)c2c1,1%,5%,5%,90% (active),inactive,inactive,inactive,inactive
CS(=O)(=O)Nc1ccc(-c2cnc3[nH]cc(-c4ccc(C(=O)O)cc4)c3c2)cc1,45%,-15%,-1%,95% (active),inactive,inactive,inactive,inactive
COc1cccc(Nc2nc(C)cc(Nc3cccc(C#N)c3)n2)c1,92% (active),-2%,-3%,101% (active),inactive,inactive,inactive,inactive
O=C(/C=C/c1ccc(Cl)cc1)NCCCCCN1CCCN(C(=O)Nc2cccc(Cl)c2)CC1,10%,19%,-3%,85% (active),inactive,inactive,inactive,inactive
NC(=O)c1ccc(NCC(=O)Nc2cccc(-c3cccc(-c4nc5ccc(F)cc5[nH]4)c3)c2)cc1,32%,15%,-3%,97% (active),inactive,inactive,inactive,inactive
COc1ccc2nccc([C@@H](O)CN3CCC(NC(=O)c4cccc(-c5cc(C)no5)c4)CC3)c2c1,89% (active),19%,1%,93% (active),inactive,inactive,inactive,inactive
COc1ccc(-c2cc(C(F)(F)F)n3ncc(C(=O)Nc4cc(C)ccc4O)c3n2)cc1OC,100% (active),2%,0%,100% (active),inactive,inactive,inactive,inactive
O=C(NCCCCN1CCC(c2ccc3c(c2O)CCCC3)CC1)c1ccc(NC(=O)c2ccc(Cl)cc2)cc1,100% (active),99% (active),-2%,100% (active),inactive,inactive,inactive,inactive
CCC(CC)CN1C(=O)C(C)(c2ccccc2)N=C1N (stereo not drawn),11%,1%,-2%,84% (active),inactive,inactive,inactive,inactive
COc1ccc(-n2cc(C(=O)c3cc(Br)ccc3O)cc(C#N)c2=O)cc1Cl,23%,29%,-5%,99% (active),inactive,inactive,inactive,inactive
COc1cc2nc(N(C)Cc3cc4c(Cl)cccc4s3)nc(N)c2cc1OC,27%,32%,4%,90% (active),inactive,inactive,inactive,inactive
CCCCCOc1ccc(N2C(N)=NC(N)=NC2(C)C)cc1,-4%,24%,-4%,97% (active),inactive,inactive,inactive,inactive
CNCCNCc1ccc(-c2ccc(-c3nc4ccc(C(F)(F)F)cc4[nH]3)cc2)cc1,92% (active),28%,1%,99% (active),inactive,inactive,inactive,inactive
